Results on 13 molecules are retold here after PubChem BioAssay (NCI).

The panel holds about 83,000 compounds, 20% with a hit somewhere; the sample as a whole holds those more often.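 A percent growth of 40 corresponds to 60% growth inhibition; 0 means no net growth; -100 means all cells died. Active threshold: below 10.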 Unmarked numbers belong to inactive results. Activity calls are given as the source filed them.

Common to all, as to assay: NCI-60 one-dose screen, 48 h (100 = growth as untreated, 0 = no growth, -100 = all killed)
Holding throughout (conditions): 10 µM unless noted

Assay [1] concerns HCT-15 colon.
Assay [2] has as its system HT29 colon.
Assay [3] concerns SNB-75 CNS.
The test system of assay [4] is SNB-19 CNS.
For assay [5], the system named is U251 CNS.
In assay [6] the test system is PC-3 prostate.
Assay [7] has as its system SK-MEL-5 melanoma.
In assay [8] the test system is UACC-62 melanoma.
The test system of assay [9] is LOX IMVI melanoma.
The test system of assay [10] is SK-MEL-28 melanoma.

For `COc1ccc(NC(=O)c2sc3nc(C)c(C(O)c4ccccc4)cc3c2N)cc1` (stereo not given), the growth is 24.9% in assay [1]; 13.1% in [2]; 20.3% in assay [3]; 28.6% in assay [4]; 17.8% in [5]; 23.4% in assay [6]. In addition, the growth was 23.2% in assay [7], 26.2% in assay [8], 55.1% in assay [9] and 57% in [10].

As for `Cc1ccc(C)c2c1C(O)(C#Cc1ccccc1)c1ccccc1C2(O)C#Cc1ccccc1` (stereo not given), the growth in assay [1] was 27.7%; in assay [2], 38.9%; in [3] it was 48.3%; in assay [4], 70.4%; in assay [5], 34.3%; in [6], 29.4%. Also, the growth in assay [7] is 36.8%; in assay [8], 53.4%; in assay [9] it was 42.5%; in assay [10] it was 80.4%.

With `CC1(C)CC[C@]2(C(=O)O)CC[C@]3(C)C(=CC[C@@H]4[C@@]5(C)C[C@@H](Cc6cn([C@@H]7O[C@H](CO)[C@@H](O)[C@H](O)[C@H]7O)nn6)[C@H](O)C(C)(C)[C@@H]5CC[C@]43C)[C@@H]2C1`, the growth in assay [1] was 106%; in assay [2], 99.1%; in [3] it was 92%; in assay [4], 97%; in assay [5], 92%; in assay [6] it was 93.4%. The growth in assay [7] was 100%; in [8] it was 93.2%; in assay [9], 99.4%; in assay [10], 103%.

Regarding `CCNC(=O)Oc1ccc(/C(=C(/C)Cc2ccc(OC)cc2)c2ccc(OCCN3CCCC3)cc2)cc1`, the growth in assay [1] is 45.9%; in assay [2] it was 7.46% (active); in assay [3], 73.8%; in [4], 80.4%; in [5], 54.3%; in assay [6], 66.4%. For the same molecule, the growth in assay [7] was 57.7%; in assay [8] it was 69.1%; in [9], 60.8%; in assay [10], 66.1%.

Take `O=C(/C=C/C12c3ccccc3C(c3ccccc31)C1C(=O)NC(=O)C12)c1ccc(F)cc1` (stereo not given): the growth is -10.6% (active) in assay [1]; -3.81% (active) in assay [2]; 7.89% (active) in assay [3]; 10.6% in assay [4]; -44.4% (active) in [5]; 8.91% (active) in assay [6]. For the same molecule, the growth in assay [7] is 10.8%; in assay [8], -55.6% (active); in [9], -53.9% (active); in assay [10] it was 6.45% (active).

As to `COc1ccccc1NC(=O)c1ccc(/C=C/C(=O)c2nccn2C)cc1`, the growth is -30.3% (active) in assay [1]; -52.6% (active) in assay [2]; -3.01% (active) in assay [3]; -84.3% (active) in [4]; -74.6% (active) in [5]; -49.4% (active) in assay [6]. Further, the growth in [7] was -97.1% (active); in [8], -60.6% (active); in [9] it was -82.5% (active); in assay [10] it was -45.9% (active).

As for `CN1CCCc2cc(/C=C3/SC(=S)N(CCc4ccc(O)cc4)C3=O)ccc21`, the growth in [1] was 56.7%; in assay [2], 86.3%; in assay [3], 74.1%; in assay [4], 92.9%; in [5], 94.4%; in assay [6], 67.5%. Further, the growth in assay [7] is 92%; in assay [8] it was 71.9%; in assay [9] it was 77.3%; in [10] it was 88.5%.

As to `COc1ccc(NC(=O)c2cccc(C3CCc4c(cc(OC)c(OC)c4OC)O3)c2)cc1` (stereo not given), the growth in assay [1] was 17.3%; in [2] it was 6.06% (active); in assay [3], 13.1%; in assay [4], 33.3%; in assay [5], 23.4%; in assay [6], 5.96% (active). For the same molecule, the growth in [7] was 4.29% (active); in [8] it was 31.6%; in [9] it was 28.7%; in assay [10], 47%.

`CCCCc1oc2ccccc2c1C(=O)c1ccc(O)cc1`: the growth in [1] was 81.6%; in assay [2] it was 103%; in [3], 62.4%; in assay [4], 91.1%; in assay [5], 85.8%; in assay [6], 73%. The growth was 82.6% in assay [7], 69.1% in [8], 82.7% in assay [9] and 116% in assay [10].

With `c1ccc2cc(Cn3c[n+](Cc4ccc5ccccc5c4)c4ccccc43)ccc2c1`, the growth in assay [1] was 53.6%; in assay [2], -80.6% (active); in assay [3] it was -7.06% (active); in [4], -20.1% (active); in [5], -90.3% (active); in [6], -19.4% (active). In addition, the growth was -98.1% (active) in assay [7], -70.1% (active) in assay [8], -93.9% (active) in assay [9] and -28.9% (active) in assay [10].

Consider `COc1ccc(Cn2cc(C(=O)N=Nc3c(O)[nH]c4c(Cl)cccc34)nn2)cc1`, for which the growth was 107% in [1]; 97% in assay [2]; 82.1% in [3]; 93.6% in [4]; 102% in [5]; 96.7% in assay [6]. The growth in [7] was 101%; in [8], 102%; in assay [9], 93.7%; in assay [10], 115%.

Turning to `COc1ccc(/C(C)=C(\c2ccc(Cl)cc2)c2ccc(OCCN3CCCC3)cc2)cc1`, the growth in assay [1] was 7.96% (active); in [2], -18.1% (active); in assay [3], 91.4%; in [4], 52.1%; in assay [5], 19.4%; in assay [6], 32.7%. For the same molecule, the growth in assay [7] is -63.2% (active); in assay [8], -0.373% (active); in [9], -46.5% (active); in assay [10], -16.8% (active).

Take `O=C1OCC2=C1C(c1cccc(F)c1)c1cc3c(cc1N2CCO)OCO3` (stereo not given): the growth in assay [1] is 22.1%; in assay [2] it was 5.77% (active); in [3], 16.9%; in assay [4], 32.9%; in [5], 21.7%; in assay [6], 25.1%. Also, the growth in assay [7] was 22.8%; in assay [8], 47.2%; in assay [9], 34.9%; in assay [10], 59.5%.
